Experimental data reported in PubChem BioAssay AID504444 (National Center for Advancing Translational Sciences (NCATS), 2011).
Hit rate of the full screen: of about 360,000 compounds, about 7,500 (2.1%) were called active. About 20% were inconclusive and are not listed. Shown is part of a subset that was picked to be rich in actives. Unmarked numbers belong to inactive results. Calls come from the whole dose curve; as a rule, active = well fitted inhibition curve with a large enough effect; inconclusive = small, poorly fitted or top-dose-only effect, or effect the other way; inactive = flat fitted curve, though single readings scatter.

Assay: Nrf2 qHTS screen for inhibitors; note: nearly all actives have a fitted effect of over 60% in size
Details: A549 ARE-Fluc reporter, luciferase luminescence, 18-24 h; series mostly up to 46 µM; activity change, negative = inhibition: at the top concentration
From the text: NIH Molecular Libraries Probe Production Network [MLPCN]
NIH Chemical Genomics Center [NCGC]
Assay Provider: Shyam Biswal, Johns Hopkins University
Nrf2 is a transcription factor that maintains cellular redox homoestasis and protects cells from xenobiotics. Nrf2 binds to the antioxidant response element (ARE) to induce gene expression of a broad spectrum of genes that encode for antioxidants. […] Finding a small molecule that act as an inhibitor of Nrf2 function would represent a novel therapeutic target that could lead to improvement in survival of patients undergoing chemo- and/or radio- therapy.
This is the Nrf2 activity measured in the luminescent read.
1. Shibata, T., et al., Genetic Alteration of Keap1 Confers Constitutive Nrf2 Activation and Resistance to Chemotherapy in Gallbladder Cancer. Gastroenterology, 2008.
2. Sjoblom, T., et al., The consensus coding sequences of human breast and colorectal cancers. Science, 2006. 314(5797): p. 268-74.
NCGC Assay Protocol Summary:
A concentration-response assay was performed with A549 ARE_Fluc cells which are suspended in 5% FBS OPTI-MEM. Five uL were dispensed into 1536-well white TC-treated plate using the Kalypsys dispenser to achieve a density of 5000 cells/well in all columns except column 1. The plate is incubated at 37deg C at 5% CO2 for 2 hours before 23 nL of compounds are added with the Kalypsys pin tool equipped with a 1,536-pin array containing 10-nL slotted pins (FP1S10, 0.457-mm diameter, 50.8 mm long; V&P Scientific). The control compounds Budesonide and Staurosporine are both added at a concentration of 2mM and Budesonide is also added as a 1:10 titration, starting at 200uM, to achieve dose-response. After an 18-24 hour incubation at 37deg C at 5% CO2, 5ul of medium is added to column 1. Afterwards 1ul of 5x of CellTiter-Fluor (Promega) is added to every well. The plate is then incubated at 37deg C at 5% CO2 for 30 minutes before they are read on the ViewLux (Perkin Elmer) for a fluorescent read Ex=405(10)/Em=525(10) for a 3 second exposure, 2x binning, and high gain. Then 3 uL of 3x BugLite is dispensed into all wells and the plate is incubated at ambient room temperature for 15 minutes. Afterwards another ViewLux read is performed using the clear filter to get a luminescent read with the settings of 40 second exposure, 2x binning, and high gain. Cytotoxicity is assessed through the first fluorescent read and then biochemical activity against Nrf2 is measured in the luminescent read.
% is set by controls: 0 for no effect and ±100 for the full control effect; potency is the fitted concentration of half-maximal effect.

Compound | activity change, negative = inhibition | Potency
CN(CC(=O)Nc1ccc(OC(F)F)cc1)S(=O)(=O)/C=C/c1ccccc1 | -13.5% | 
O=C(CCCCCCCC(=O)N1CCCCC1)N1CCCCC1 | -7.85% | 
CC1CCN(S(=O)(=O)c2ccc3c(ccn3CCC(=O)NCc3ccc(N(C)C)cc3)c2)CC1 | -6.81% | 
CC[n+]1cc(C)ccc1/C=C/c1ccc(N(C)C)cc1 |  | 4.11 µM (active)
Cc1ccc(C)c(Cn2c(C(=O)O)c(CNCc3cccs3)c3ccccc32)c1 | -15.6% | 
Cc1cccc(NC(=O)CSc2nc(-c3ccco3)cc(C(F)(F)F)n2)c1C | 6.45% | 
Cc1cccc(NC(=O)c2ccc(COc3ccccc3[N+](=O)[O-])o2)n1 | -18.1% | 
COc1ccc2[nH]c3c(C)c4cc[n+](C)cc4c(C)c3c2c1 |  | 8.2 µM (active)
CC(=O)c1ccc(-c2nnc(CCC(=O)N(C)Cc3cnc4ccccn34)o2)s1 | 26.1% | 
CCn1c(O)c(N=NC(=O)c2cccc(S(=O)(=O)N3CCCCC3)c2)c2ccccc21 |  | 20.6 µM (active)
CN(C(=O)c1cccc(NC(=O)Cc2ccc(NC(=O)C3CCN(C(=O)C4CCCCC4)CC3)cc2)c1)C1CCC1 | 5.92% | 
COc1cccc(CNc2ncc(-c3ccccc3)n2C)c1 | 0.973% | 
Cc1ccccc1NC(=O)CSC(=O)c1ccccc1 | 18.1% | 
COc1cc(/C=C/CNC[C@H]2O[C@@H](n3cnc(C(N)=O)n3)[C@H](O)[C@@H]2O)ccc1O | -6.54% | 
Cc1ccc(-c2cn3c(n2)sc2cc(C(=O)NCCCc4ccccc4)ccc23)cc1 | 13.8% | 
COc1cc2c(cc1OC)C(c1ccncc1)CC(=O)N2 (configuration not stated) |  | inactive
O=C(O)c1ccc(CSc2nc3cccnc3n2Cc2cccc(F)c2)cc1 | -5.55% | 
O=C(NCCS(=O)(=O)NCc1ccc(F)cc1)c1ccccc1 | 3.15% | 
N#CN1CCC(NC(=O)c2ccc(F)cc2)CC1 | 11.4% | 
Cc1ccc(S(=O)(=O)NC(=O)Nc2nc(-c3ccc(F)c(F)c3)cs2)cc1 | 5.15% | 
CN(C)c1ccc(Nc2c3c4c(cccc4n(C)c2=O)C(=O)c2ccccc2-3)cc1 |  | 8.2 µM (active)
COc1ccccc1CNC(=O)c1ccc(-n2c(C)cc3c2CCCC3)cc1 | -13.1% | 
CC(=O)Nc1ccc(NC(=O)COc2ncnc3ccccc23)cc1 | 2.36% | 
CCN(CC)S(=O)(=O)c1ccc(N2CCOCC2)c(NC(=O)C(C)Oc2ccc(F)cc2)c1 (configuration not stated) | -0.342% | 
O=C(COc1ccccc1F)NNC(=O)c1cc(Br)ccc1Cl | 2.26% | 

Compound | activity change, negative = inhibition | Potency
C/C(CC(=O)Nc1ccc(C)cc1C)=N\NC(=O)C(C)C | -7.5% | 
CC(C)OCCCNc1ncnc2c1[nH]c1ccc(F)cc12 |  | 4.11 µM (active)
CCOc1ccc(NC(=O)CN(C)C(=O)c2cccc(S(=O)(=O)N3CCCC3)c2)cc1OCC | 6.49% | 
Cc1nc(SCCOc2ccc(Cl)cc2)[nH]c(=O)c1Cc1ccccc1 | -1.25% | 
OC(CN=c1sc2ccccc2n1CC(O)COc1ccccc1)COc1ccccc1 (configuration not stated) |  | 23.1 µM (active)
COCCNC(=O)Cn1cc(C(=O)c2cccs2)c2ccccc21 | 3.92% | 
Cc1nc2ccccc2c(C)c1C(=O)c1ccc(F)cc1 | 10% | 
COc1cc2c(cc1OC)C(Cc1cc(OC)c(OC)cc1[N+](=O)[O-])=NCC2 | -10.8% | 
CCc1cccc2c3c([nH]c12)C(CC)(CC(=O)O)OCC3 (configuration not stated) |  | 10.3 µM (active)
Clc1ccc(CSc2nncn3c2cc2occc23)cc1 | -25.8% | 
CSc1ccc(CCNC(=O)c2cnn(-c3ccccc3)c2-n2cccc2)cc1 | -8.32% | 
CC1(C)CC(N2CCN(C(c3ccccc3)c3ccccc3)CC2)=CC(=[N+]2CCCCC2)C1 |  | 7.31 µM (active)
Cc1cccc(NC(=O)c2cccnc2Cl)n1 | 4.02% | 
Cc1ccc(OCC(=O)NCCCNC(=O)c2cccnc2)cc1C |  | 5.17 µM (active)
O=C(N/N=C/c1ccccn1)c1cccc(NC(=O)c2ccc(Cl)cc2)c1 |  | 23.1 µM (active)
Cc1ccc(NC(=O)COC(=O)C2CC2)cc1S(=O)(=O)N1CCOCC1 | 8.96% | 
COc1ccc(CCNC(=O)CSc2nnc3ccc(-c4ccncc4)nn23)cc1 | -30% | 
Cc1ccc(-c2nc3ccccn3c2Nc2c(C)cccc2C)o1 | 3.18% [at 9.27 µM] | 
CCC(=O)N1CCc2cc(S(=O)(=O)NC(C(=O)Nc3ccc(C(C)=O)cc3)C(C)C)ccc21 (configuration not stated) | 13.1% | 
COc1ccccc1N1CCN(S(=O)(=O)c2ccc(Cl)cc2)CC1 | -28.2% | 
CN(C)Cc1cn(-c2ccccc2)nc1-c1ccccc1 | -3.78% | 
Cc1c(CN2CC[C@@H](N3CCN(c4ccccn4)CC3)[C@H](O)C2)[nH]c2ccc(F)cc12 | -6.24% | 
Cc1c(Cl)cccc1NC(=O)CCS(=O)(=O)c1ccc2c(c1)oc(=O)n2C | -4.02% | 
O=C1c2ccccc2C(=O)C1c1ccccc1F | -0.356% | 
CC(=O)Nc1ccc(S(=O)(=O)N2CCN(S(=O)(=O)c3cccs3)CC2)cc1 | -12.1% | 

Compound | activity change, negative = inhibition | Potency
O=C(Nc1ccccc1)Oc1cccc2cccnc12 | 5.41% | 
COc1ccccc1C(=O)Nc1c(C(=O)Nc2ccc(C)cc2)oc2ccccc12 | 11.1% | 
C=CCOC(=O)c1ccccc1C(=O)OCC=C | 0.689% | 
O=C(CN1C(=O)c2ccccc2S1(=O)=O)N1CCc2ccccc21 |  | 4.11 µM (active)
CC1CCCN(S(=O)(=O)c2ccc(C(=O)Nc3nnc(-c4ccncc4)o3)cc2)C1 (configuration not stated) |  | 8.2 µM (active)
O=C(CN1C(=O)NC2(CCCCCC2)C1=O)Nc1ccc([N+](=O)[O-])cc1 | -1.58% | 
Cc1ccc(NC(=O)CSc2cccc3cccnc23)c(C)c1 | 0.544% | 
Cc1cccc(C(=O)OCC(=O)NC(C)C2CC3CCC2C3)c1O (configuration not stated) | -2.64% | 
O=[N+]([O-])c1ccc(NS(=O)(=O)c2ccccc2)c(Cl)c1 |  | 11.6 µM (active)
O=C(Cc1ccc(NC(=O)C2CCCN(C(=O)C3CCCCC3)C2)cc1)Nc1cccc(C(=O)N2CCCCC2)c1 (configuration not stated) | -0.45% | 
COc1ccc(N(C)S(=O)(=O)c2cccc3nsnc23)cc1 | -6.36% | 
CCOC(=O)C1=CN(Cc2ccc(Br)cc2)S(=O)(=O)N(C)C1C (configuration not stated) | -21.3% | 
Cc1nn(-c2ccccc2)c(C)c1NC(=O)COC(=O)c1cc(Cl)ccc1O | -12.6% | 
O=C(Nc1cc(S(=O)(=O)Nc2ccc(Cl)cc2)ccc1O)c1ccc(F)cc1F | -0.0591% | 
Cc1ccc(NC(=O)c2cccc(S(=O)(=O)N3CCCc4ccccc43)c2)nc1 |  | 10.3 µM (active)
CCOC(=O)CN/C=C(\C#N)c1ccc(F)cc1 | 0.372% | 
CCc1ccccc1OCC(=O)Nc1ccc(C)c(S(=O)(=O)N2CCCCCC2)c1 |  | 25.9 µM (active)
CC(C)Cn1c(N)c(C(=O)COC(=O)C2CCCN2C(=O)c2cccs2)c(=O)n(C)c1=O (configuration not stated) | -14.3% | 
CCOC(=O)c1cc(NC(=O)c2ccc(F)cc2)c(=O)n2c1oc1ccccc12 | -17.2% | 
Cc1cccc(N=C2NN=C(c3c[nH]c4ccccc34)CS2)c1 | 9.67% | 
O=C(CCS(=O)(=O)c1ccc2c(c1)NC(=O)CO2)Nc1cccc(C(F)(F)F)c1 | 2.09% | 
O=C(NCC1CCCCC1)NCC1CCCCC1 | 6.58% | 
CCn1nnc2cc(C(=O)Nc3ccc(C(=O)OC(C)C)cc3)ccc21 | -0.376% | 
COc1ccc2[nH]c(=S)cc(C)c2c1 | 0% | 
Cc1cccc(C(CC(=O)NCC2(c3ccccc3)CCCC2)c2ccccc2)c1O (configuration not stated) |  | 14.6 µM (active)

Compound | activity change, negative = inhibition | Potency
C[n+]1ccc(/C=C/c2c[nH]c3ccccc23)cc1 |  | 0.82 µM (active)
CCn1c2ccccc2c2nnc(N3CCN(c4cc(C)ccc4C)CC3)nc21 |  | 20.6 µM (active)
CCN(C[C@H]1N[C@@](Cc2ccccc2)(C(=O)OC)[C@H]2C(=O)N(Cc3ccccc3)C(=O)[C@@H]12)C(=O)c1ccc(C)cc1 | -0.16% | 
CCCSc1ccc([C@H]2N[C@@](Cc3ccccc3)(C(=O)OC)[C@H]3C(=O)N(C)C(=O)[C@@H]23)cc1 | -4.83% | 
Cc1cccc(C(=O)OCC(=O)Nc2sc3c(c2C#N)CCC3)c1 | 1.47% | 
CCCCCc1ccc(-c2ccc(OCC)cc2)nc1 |  | 0.366 µM (active)
O=c1c2ccccc2n(Cc2cccc(Cl)c2)c(=O)n1Cc1ccccc1 | -5.53% [at 9.27 µM] | 
Cc1cccc(-n2nc3c(c2NC(=O)c2ccc(Br)o2)CSC3)c1C | -10.6% | 
Cc1ccc(OC(=O)CSc2nnc(-c3cccs3)o2)cc1 | 1.89% | 
COc1ccc2cc(C3=CC(=O)C[C@H](c4ccc5c(c4)OCO5)C3)ccc2c1 | -11.8% | 
C=CCN1C=C(C(=O)c2ccccc2)C(=O)CC1 | -4.83% | 
CCOC(=O)C1CCN(c2ncnc3c2c(-c2ccccc2)cn3-c2ccc(C)cc2)CC1 | 8.13% | 
CCCOc1ccc(Cc2c(Cl)nc(SC)nc2NC)cc1 |  | 2.06 µM (active)
CC(=O)c1cccc(NC(=O)COc2ccc(S(=O)(=O)N3CCOCC3)cc2)c1 | -4.98% | 
COc1ccc(CCN2CC(C(=O)OCC(=O)NCc3ccccc3Cl)CC2=O)cc1OC (configuration not stated) | 4.36% | 
COc1ccc(C(=O)Nc2c(Cl)cc(Cl)cc2C(=O)N2CCC(C)CC2)cc1 | 9.22% | 
Cc1nc2nc(SCC(=O)N(Cc3ccccc3)C(C)C)nn2c(C)c1Cc1ccccc1Cl | 8.79% [at 9.27 µM] | 
Cc1cccc(CSc2nc3ccncc3n2CC(=O)N(C)C2CCCCC2)c1 | 2.61% | 
CCOc1ccc(-c2n[nH]c3c2C(c2ccccc2OC)N(c2ccc(Br)cc2)C3=O)cc1 (configuration not stated) | -90.3% | 
Cc1ccc(CNC(=O)Cn2cnc3c(NCc4ccccc4)ncnc32)o1 | -7.86% | 
COc1ccc2ccccc2c1/C=N/NC(=O)c1cc(C)[nH]n1 | 10.1% | 
O=C(C1CCN(S(=O)(=O)c2cccs2)CC1)N1CCCCCC1 | 19.6% | 
